Laboratory results published in PubChem BioAssay (EPA / NIEHS).
Results filed as inconclusive are left out. Active and inactive are the calls of the source. Rule for the calls, unless noted: active = hit-call score of the fitted dose curve at least 0.9, where 1 is the maximum; inconclusive = response in the unintended direction; inactive = score below 0.9.

What was measured:
[1] = ATG_TAL_CIS: Attagene CIS-FACTORIAL HepG2 Assay for human TAL Basal Promoter (AID 2282966; active = hit-call score of the fitted dose curve at least 0.9, where 1 is the maximum; inactive = score below 0.9;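 note: background control endpoint measuring basal TAL promoter reporter mRNA not a specific factor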); conditions: HepG2 Attagene cis-factorial TAL promoter reporter; actives raise or lower the signal
Procedure, shortened: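 Endogenous transcription-factor activity is sensed in HepG2 cells through transfected cis-promoter reporter constructs. After 24 h dosing, reporter transcripts are quantified by RT-PCR and capillary electrophoresis. Gain or loss of signal is fitted relative to DMSO.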

[2] = ATG_TGFb_CIS: Attagene CIS-FACTORIAL HepG2 Assay for human Transforming Growth Factor (TGF) (AID 2282967; active = hit-call score of the fitted dose curve at least 0.9, where 1 is the maximum; inactive = score below 0.9); conditions: HepG2 Attagene CIS TGFb reporter, mRNA transcription; actives raise or lower the signal
Procedure, shortened: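 Transient MRTU transfection of HepG2 (FuGene 6). Dose 24 h. TriZol RNA, oligo(dT) RT, PCR, 6-FAM primer extension, HpaI cut, CE. Bidirectional fit, DMSO = baseline.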

[3] = ATG_VDRE_CIS: Attagene CIS-FACTORIAL HepG2 Assay for human Vitamin D Receptor Element (VDRE) (AID 2282968; active = hit-call score of the fitted dose curve at least 0.9, where 1 is the maximum; inactive = score below 0.9); conditions: HepG2 VDRE cis-reporter transcription, actives raise or lower the signal
Procedure, shortened: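 Compounds were applied for 24 h to HepG2 cells transfected with promoter-regulated reporter units. Total RNA was reverse-transcribed, and reporter amplicons were fluorescently labelled and sized by capillary electrophoresis.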

[4] = molecular target: Nuclear receptor subfamily 1 group I member 3 (Homo sapiens) (UniProt Q14994); test: ATG_CAR_TRANS: Attagene TRANS-FACTORIAL HepG2 Assay for human Constitutive Androstane Receptor (CAR) (AID 2282969); conditions: HepG2 Attagene TRANS-FACTORIAL CAR reporter;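 note: activators raise reporter mRNA above DMSO so AC50 marks induction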
Procedure, shortened: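 Transiently transfected HepG2, multiplex TRANS reporters (CAR-Gal4 chimera driving GAL4-UAS reporter). 24 h dosing. Readout: reporter transcript by RT-PCR + capillary electrophoresis, fluorescence intensity; positive direction vs DMSO.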

[5] = molecular target: Estrogen receptor (Homo sapiens) (UniProt P03372); test: ATG_ERa_TRANS: Attagene TRANS-FACTORIAL HepG2 Assay for human Estrogen Receptor alpha (ERa) (AID 2282970); conditions: HepG2 Attagene TRANS ERa GAL4 reporter, mRNA
Procedure, shortened: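 Transfected HepG2 cells carrying GAL4-UAS-driven reporter units were dosed for 24 hours. Total RNA was reverse-transcribed, reporter sequences PCR-amplified, FAM-labelled, HpaI-digested and resolved by capillary electrophoresis. Increases over DMSO control defined activity.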

[6] = molecular target: X-box-binding protein 1 (Homo sapiens) (UniProt P17861); test: ATG_Xbp1_CIS: Attagene CIS-FACTORIAL HepG2 Assay for human X-box Binding Protein 1 (XBP1) (AID 2282972; active = hit-call score of the fitted dose curve at least 0.9, where 1 is the maximum; inactive = score below 0.9); conditions: HepG2 XBP1 cis-element reporter, Attagene multiplex; actives raise or lower the signal
Procedure, shortened: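 Human hepatoma HepG2, cis-element reporter system, 24 h treatment; mRNA quantified by RT-PCR/CE fluorescence; fit relative to DMSO.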

[7] = molecular target: Oxysterols receptor LXR-beta (Homo sapiens) (UniProt P55055); test: ATG_LXRb_TRANS: Attagene TRANS-FACTORIAL HepG2 Assay for human Liver X Receptor beta (LXRb) (AID 2282981); conditions: HepG2 Attagene TRANS GAL4-LXRb reporter, mRNA
Procedure, shortened: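 Multiplexed reporter assay, HepG2, 24 h dosing. Fluorescence of labelled RT-PCR products after capillary electrophoresis gives transcript level; positive fitting direction relative to DMSO.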

[8] = molecular target: Hepatocyte nuclear factor 4-alpha (Homo sapiens) (UniProt P41235); test: ATG_HNF4a_TRANS: Attagene TRANS-FACTORIAL HepG2 Assay for human Hepatocyte Nuclear Factor 4 alpha (HNF4a) (AID 2282982); conditions: HepG2 HNF4a transactivation reporter, mRNA readout
Procedure, shortened: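 Endpoint reflects transcriptional activation of a GAL4-UAS reporter by an HNF4a-GAL4 chimera in transfected HepG2 cells, 24 h post-dosing. Fluorescence from RT-PCR products separated by capillary electrophoresis; DMSO baseline.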

[9] = ATG_M_06_TRANS: Attagene TRANS-FACTORIAL HepG2 Assay for M06 Transcription Factor (Internal Marker) (AID 2282983); conditions: HepG2 Attagene TRANS M06 internal marker reporter
Procedure, shortened: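 Human liver HepG2 cells bearing transiently transfected chimeric NR-GAL4 reporter units were treated with chemicals for 24 h. Total RNA was reverse-transcribed, reporter sequences amplified and labelled, then quantified by capillary electrophoresis. Activity was fitted upward relative to DMSO.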

[10] = ATG_M_32_TRANS: Attagene TRANS-FACTORIAL HepG2 Assay for M32 Transcription Factor (Internal Marker) (AID 2282984); conditions: HepG2 Attagene TRANS M32 internal marker reporter;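 note: transcript level of a background control reporter unit measured by RT-PCR and capillary electrophoresis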
Procedure, shortened: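 Internal-marker readout from a multiplexed transcription reporter panel. HepG2 cells were transfected with GAL4-UAS reporter units, treated 24 hours, and reporter transcript levels determined by fluorescence after RT-PCR and capillary separation.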

[11] = molecular target: Nuclear receptor subfamily 4 group A member 2 (Homo sapiens) (UniProt P43354); test: ATG_NURR1_TRANS: Attagene TRANS-FACTORIAL HepG2 Assay for human Nuclear Receptor Related Protein 1 (NURR1) (AID 2282985); conditions: HepG2 Attagene TRANS reporter, mRNA readout
Procedure, shortened: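 Endpoint: reporter mRNA increase relative to DMSO. HepG2 cells transfected with reporter units, treated 24 h; RNA processed by RT-PCR, labelling, HpaI digestion and capillary electrophoresis.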

[12] = molecular target: Transcriptional activator Myb (Homo sapiens) (UniProt P10242); test: ATG_Myb_CIS: Attagene CIS-FACTORIAL HepG2 Assay for human Myeloblastosis (Myb) Proto-Oncogene Transcription Factor (AID 2282986; active = hit-call score of the fitted dose curve at least 0.9, where 1 is the maximum; inactive = score below 0.9); conditions: HepG2 Attagene CIS-FACTORIAL Myb reporter transcription; actives raise or lower the signal
Procedure, shortened: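 After 24 h of compound dosing, total RNA from transfected HepG2 cells is reverse-transcribed and the reporter sequences amplified, labeled and separated by capillary electrophoresis. Values come from bidirectional fitting against DMSO.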

[13] = molecular target: Steroid hormone receptor ERR1 (Homo sapiens) (UniProt P11474); test: ATG_ERRa_TRANS: Attagene TRANS-FACTORIAL HepG2 Assay for human Estrogen-Related Receptor alpha (ERRa) (AID 2282971); conditions: HepG2 Attagene TRANS reporter, ERRa transactivation
Procedure, shortened: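 HepG2 cells were transiently transfected with multiple GAL4-UAS reporter units, then dosed with compound for 24 h. Total RNA was reverse-transcribed, reporter cDNA PCR-amplified and fluorescently labelled, and fragments resolved by capillary electrophoresis; induction was compared with DMSO.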

[14] = ATG_M_19_TRANS: Attagene TRANS-FACTORIAL HepG2 Assay for M19 Transcription Factor (Internal Marker) (AID 2282974); conditions: HepG2 Attagene TRANS-FACTORIAL M19 internal marker reporter
Procedure, shortened: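 Transfected HepG2 (GAL4-UAS MRTUs), 24 h compound, TriZol RNA, DNase-treated RT, reporter PCR, FAM label, HpaI digest, CE fluorescence; gain vs DMSO.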

[15] = ATG_GAL4_TRANS: Attagene TRANS-FACTORIAL HepG2 Assay for GAL4 (Internal Marker) (AID 2282976); conditions: HepG2 Attagene TRANS GAL4 internal marker reporter
Procedure, shortened: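 Fluorescence from capillary electrophoresis of labelled RT-PCR products quantifies reporter mRNA induction after 24 h dosing of HepG2 cells carrying transfected GAL4-UAS reporter transcription units. Vehicle DMSO serves as baseline.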

[16] = molecular target: Estrogen-related receptor gamma (Homo sapiens) (UniProt P62508); test: ATG_ERRg_TRANS: Attagene TRANS-FACTORIAL HepG2 Assay for human Estrogen-Related Receptor gamma (ERRg) (AID 2282977); conditions: HepG2 Attagene TRANS reporter, ERRg transactivation;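 note: hits increase reporter signal over DMSO so potencies reflect activators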
Procedure, shortened: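 Induction of reporter transcripts through a chimeric NR-Gal4 protein is quantified in transfected human HepG2 liver cells after 24 h chemical exposure, using RT-PCR with capillary electrophoresis detection and DMSO as baseline.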

[17] = molecular target: Nuclear respiratory factor 1 (Homo sapiens) (UniProt Q16656); test: ATG_NRF1_CIS: Attagene CIS-FACTORIAL HepG2 Assay for human Nuclear Respiratory Factor 1 (NRF1) Orphan Gene (AID 2282987; active = hit-call score of the fitted dose curve at least 0.9, where 1 is the maximum; inactive = score below 0.9); conditions: HepG2 NRF1 cis-element reporter, Attagene multiplex; actives raise or lower the signal
Procedure, shortened: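 Measured: fluorescent reporter-specific RT-PCR products from transfected HepG2 cells, separated by capillary electrophoresis. Exposure lasted 24 h. Analysis used bidirectional curve fitting with DMSO as negative control.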

[18] = molecular target: Glucocorticoid receptor (Homo sapiens) (UniProt P04150); test: ATG_GR_TRANS: Attagene TRANS-FACTORIAL HepG2 Assay for human Glucocorticoid Receptor (GR) (AID 2282978); conditions: HepG2 Attagene TRANS GR reporter, mRNA transcription;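 note: activators score as hits since higher reporter transcript over DMSO is fitted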
Procedure, shortened: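 After 24 h incubation with test chemical, transfected HepG2 cells were lysed for RNA; reporter cDNA was amplified, FAM-labelled, HpaI-digested and sized on a capillary analyser. Signal gain relative to DMSO was scored.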

[19] = molecular target: Bile acid receptor (Homo sapiens) (UniProt Q96RI1); test: ATG_FXR_TRANS: Attagene TRANS-FACTORIAL HepG2 Assay for Farnesoid X Receptor (FXR) (AID 2282979); conditions: HepG2 Attagene TRANS FXR-GAL4 reporter transcription;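 note: hits raise reporter mRNA above DMSO so AC50 marks FXR activation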
Procedure, shortened: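 Chimeric FXR-GAL4 activity in transiently transfected human HepG2 liver cells is scored as induction of reporter mRNA after 24 h of dosing. Detection uses RT-PCR with fluorescent labelling and capillary electrophoresis, with DMSO serving as baseline.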

[20] = molecular target: Oxysterols receptor LXR-alpha (Homo sapiens) (UniProt Q13133); test: ATG_LXRa_TRANS: Attagene TRANS-FACTORIAL HepG2 Assay for human Liver X Receptor alpha (LXRa) (AID 2282980); conditions: HepG2 Attagene TRANS reporter, LXRa transactivation
Procedure, shortened: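 Transient HepG2 transfectants, 24 h dosing, RT-PCR/CE mRNA reporter quantitation; gain-of-signal vs DMSO.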

Measured: outcome

Chain of Transcriptional activator Myb (Homo sapiens) (P10242 whole entry, looked up): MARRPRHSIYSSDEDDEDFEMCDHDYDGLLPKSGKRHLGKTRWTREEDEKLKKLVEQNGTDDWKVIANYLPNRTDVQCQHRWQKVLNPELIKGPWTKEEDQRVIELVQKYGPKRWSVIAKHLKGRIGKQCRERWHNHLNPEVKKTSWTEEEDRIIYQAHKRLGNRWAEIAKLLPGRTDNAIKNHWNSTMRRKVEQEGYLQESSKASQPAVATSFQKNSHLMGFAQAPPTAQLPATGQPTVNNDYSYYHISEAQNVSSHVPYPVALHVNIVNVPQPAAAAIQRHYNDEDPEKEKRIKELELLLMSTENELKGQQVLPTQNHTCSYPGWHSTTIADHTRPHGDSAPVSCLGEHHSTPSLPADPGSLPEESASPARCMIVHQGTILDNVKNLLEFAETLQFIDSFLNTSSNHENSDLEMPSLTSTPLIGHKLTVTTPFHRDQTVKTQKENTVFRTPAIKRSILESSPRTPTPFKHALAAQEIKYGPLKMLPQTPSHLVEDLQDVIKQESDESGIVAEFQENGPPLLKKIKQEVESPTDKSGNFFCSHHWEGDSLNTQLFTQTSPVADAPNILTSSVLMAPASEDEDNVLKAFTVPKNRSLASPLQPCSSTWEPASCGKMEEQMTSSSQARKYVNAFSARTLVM
Chain of Nuclear receptor subfamily 1 group I member 3 (Homo sapiens) (Q14994 whole entry, looked up, the tested form may be a part): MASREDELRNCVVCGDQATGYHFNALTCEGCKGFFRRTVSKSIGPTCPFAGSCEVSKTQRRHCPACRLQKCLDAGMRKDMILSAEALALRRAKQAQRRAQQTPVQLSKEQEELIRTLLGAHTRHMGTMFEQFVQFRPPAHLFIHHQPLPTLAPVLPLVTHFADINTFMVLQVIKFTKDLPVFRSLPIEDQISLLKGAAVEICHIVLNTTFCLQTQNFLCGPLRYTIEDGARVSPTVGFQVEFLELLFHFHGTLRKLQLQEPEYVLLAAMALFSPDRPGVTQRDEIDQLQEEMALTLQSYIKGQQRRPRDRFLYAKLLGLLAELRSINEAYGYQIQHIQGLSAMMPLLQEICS
Chain of Hepatocyte nuclear factor 4-alpha (Homo sapiens) (P41235 whole entry, looked up, the tested form may be a part): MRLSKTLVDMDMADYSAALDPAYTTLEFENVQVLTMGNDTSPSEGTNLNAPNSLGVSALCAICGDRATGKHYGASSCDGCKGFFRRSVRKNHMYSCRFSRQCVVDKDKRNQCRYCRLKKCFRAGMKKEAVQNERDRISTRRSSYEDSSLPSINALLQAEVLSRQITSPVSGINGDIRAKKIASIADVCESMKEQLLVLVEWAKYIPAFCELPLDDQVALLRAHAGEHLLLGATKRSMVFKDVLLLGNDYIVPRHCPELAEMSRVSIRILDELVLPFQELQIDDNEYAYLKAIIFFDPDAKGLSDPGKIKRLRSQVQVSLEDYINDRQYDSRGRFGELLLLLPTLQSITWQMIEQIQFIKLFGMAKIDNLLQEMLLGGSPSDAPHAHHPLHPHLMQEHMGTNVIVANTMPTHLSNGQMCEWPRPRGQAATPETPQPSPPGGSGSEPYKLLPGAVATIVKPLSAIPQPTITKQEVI
Chain of Nuclear receptor subfamily 4 group A member 2 (Homo sapiens) (P43354 whole entry, looked up): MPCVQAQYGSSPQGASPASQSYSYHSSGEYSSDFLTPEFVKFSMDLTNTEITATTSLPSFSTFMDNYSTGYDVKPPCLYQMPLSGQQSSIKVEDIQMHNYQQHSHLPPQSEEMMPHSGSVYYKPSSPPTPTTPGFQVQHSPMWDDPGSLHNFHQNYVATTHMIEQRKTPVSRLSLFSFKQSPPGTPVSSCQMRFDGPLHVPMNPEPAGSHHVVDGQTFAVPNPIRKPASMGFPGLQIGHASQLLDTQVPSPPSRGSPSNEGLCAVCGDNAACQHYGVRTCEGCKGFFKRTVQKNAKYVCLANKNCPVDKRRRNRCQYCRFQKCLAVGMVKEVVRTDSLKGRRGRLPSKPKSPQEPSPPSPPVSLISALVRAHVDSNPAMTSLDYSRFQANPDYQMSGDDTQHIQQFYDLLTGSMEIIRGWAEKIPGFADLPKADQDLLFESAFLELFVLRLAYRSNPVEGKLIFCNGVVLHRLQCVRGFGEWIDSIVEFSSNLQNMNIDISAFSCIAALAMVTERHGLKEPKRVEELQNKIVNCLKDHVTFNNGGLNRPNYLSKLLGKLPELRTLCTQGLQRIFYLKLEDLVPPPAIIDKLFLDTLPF
Chain of Oxysterols receptor LXR-beta (Homo sapiens) (P55055 whole entry, looked up, the tested form may be a part): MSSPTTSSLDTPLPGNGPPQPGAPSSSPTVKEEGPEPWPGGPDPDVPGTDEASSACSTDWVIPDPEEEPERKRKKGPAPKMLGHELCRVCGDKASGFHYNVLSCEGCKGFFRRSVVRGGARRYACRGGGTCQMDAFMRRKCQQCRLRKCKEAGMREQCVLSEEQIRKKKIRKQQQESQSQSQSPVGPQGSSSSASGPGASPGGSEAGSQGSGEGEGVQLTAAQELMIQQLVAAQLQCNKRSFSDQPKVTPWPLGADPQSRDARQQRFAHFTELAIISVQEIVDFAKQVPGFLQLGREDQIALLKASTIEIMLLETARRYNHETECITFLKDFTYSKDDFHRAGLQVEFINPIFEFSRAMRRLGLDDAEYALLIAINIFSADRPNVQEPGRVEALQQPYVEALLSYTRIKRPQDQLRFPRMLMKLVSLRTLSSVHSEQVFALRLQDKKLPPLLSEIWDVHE
Chain of Nuclear respiratory factor 1 (Homo sapiens) (Q16656 whole entry, looked up): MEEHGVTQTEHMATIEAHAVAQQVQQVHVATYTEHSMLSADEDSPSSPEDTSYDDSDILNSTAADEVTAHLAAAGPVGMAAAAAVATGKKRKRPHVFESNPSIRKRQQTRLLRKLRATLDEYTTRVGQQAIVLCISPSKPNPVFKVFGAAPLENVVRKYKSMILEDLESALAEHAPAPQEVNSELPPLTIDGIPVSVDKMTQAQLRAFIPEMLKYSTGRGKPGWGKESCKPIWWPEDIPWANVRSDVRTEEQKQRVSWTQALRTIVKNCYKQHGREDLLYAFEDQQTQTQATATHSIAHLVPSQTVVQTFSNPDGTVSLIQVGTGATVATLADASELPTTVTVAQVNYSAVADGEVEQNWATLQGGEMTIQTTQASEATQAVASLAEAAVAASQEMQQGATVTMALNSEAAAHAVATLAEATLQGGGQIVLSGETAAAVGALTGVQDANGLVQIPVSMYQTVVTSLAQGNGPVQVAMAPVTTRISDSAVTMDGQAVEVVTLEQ
Chain of Estrogen receptor (Homo sapiens) (P03372 whole entry, looked up, the tested form may be a part): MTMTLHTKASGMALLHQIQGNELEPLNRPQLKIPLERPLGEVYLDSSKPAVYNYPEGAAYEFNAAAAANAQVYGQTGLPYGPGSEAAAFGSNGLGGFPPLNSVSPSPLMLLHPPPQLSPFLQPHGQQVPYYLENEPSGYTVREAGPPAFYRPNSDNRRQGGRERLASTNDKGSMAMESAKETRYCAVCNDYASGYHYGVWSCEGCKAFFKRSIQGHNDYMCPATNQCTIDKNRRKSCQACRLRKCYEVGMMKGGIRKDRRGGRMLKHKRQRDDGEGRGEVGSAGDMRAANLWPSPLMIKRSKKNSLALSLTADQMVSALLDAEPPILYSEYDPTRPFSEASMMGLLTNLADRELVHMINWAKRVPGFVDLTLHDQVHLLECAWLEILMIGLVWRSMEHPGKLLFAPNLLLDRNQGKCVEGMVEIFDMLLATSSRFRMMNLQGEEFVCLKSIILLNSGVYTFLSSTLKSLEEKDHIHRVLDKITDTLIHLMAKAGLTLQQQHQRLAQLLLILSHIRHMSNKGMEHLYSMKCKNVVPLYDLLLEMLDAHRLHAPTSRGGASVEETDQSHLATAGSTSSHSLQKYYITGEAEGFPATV
Chain of X-box-binding protein 1 (Homo sapiens) (P17861 whole entry, looked up): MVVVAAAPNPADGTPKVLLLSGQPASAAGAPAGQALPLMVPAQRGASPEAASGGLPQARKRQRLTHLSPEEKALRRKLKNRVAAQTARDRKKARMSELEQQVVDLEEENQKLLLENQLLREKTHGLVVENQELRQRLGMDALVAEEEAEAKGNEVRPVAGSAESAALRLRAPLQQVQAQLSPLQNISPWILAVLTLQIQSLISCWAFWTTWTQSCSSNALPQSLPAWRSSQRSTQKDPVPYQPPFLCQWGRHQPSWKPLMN
Chain of Bile acid receptor (Homo sapiens) (Q96RI1 whole entry, looked up, the tested form may be a part): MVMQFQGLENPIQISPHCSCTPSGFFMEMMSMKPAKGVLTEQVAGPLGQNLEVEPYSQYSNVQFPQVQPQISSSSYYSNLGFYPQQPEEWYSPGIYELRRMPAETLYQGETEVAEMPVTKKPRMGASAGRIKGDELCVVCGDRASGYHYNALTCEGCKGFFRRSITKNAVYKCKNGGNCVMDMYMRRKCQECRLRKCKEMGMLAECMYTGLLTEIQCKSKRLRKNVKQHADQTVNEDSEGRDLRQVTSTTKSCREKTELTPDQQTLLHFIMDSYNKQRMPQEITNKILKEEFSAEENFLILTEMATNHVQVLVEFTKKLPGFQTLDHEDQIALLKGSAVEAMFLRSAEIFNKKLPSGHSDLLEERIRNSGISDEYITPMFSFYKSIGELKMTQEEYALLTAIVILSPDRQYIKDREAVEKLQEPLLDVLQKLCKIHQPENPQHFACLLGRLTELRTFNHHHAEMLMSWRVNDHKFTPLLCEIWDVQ
Chain of Estrogen-related receptor gamma (Homo sapiens) (P62508 whole entry, looked up, the tested form may be a part): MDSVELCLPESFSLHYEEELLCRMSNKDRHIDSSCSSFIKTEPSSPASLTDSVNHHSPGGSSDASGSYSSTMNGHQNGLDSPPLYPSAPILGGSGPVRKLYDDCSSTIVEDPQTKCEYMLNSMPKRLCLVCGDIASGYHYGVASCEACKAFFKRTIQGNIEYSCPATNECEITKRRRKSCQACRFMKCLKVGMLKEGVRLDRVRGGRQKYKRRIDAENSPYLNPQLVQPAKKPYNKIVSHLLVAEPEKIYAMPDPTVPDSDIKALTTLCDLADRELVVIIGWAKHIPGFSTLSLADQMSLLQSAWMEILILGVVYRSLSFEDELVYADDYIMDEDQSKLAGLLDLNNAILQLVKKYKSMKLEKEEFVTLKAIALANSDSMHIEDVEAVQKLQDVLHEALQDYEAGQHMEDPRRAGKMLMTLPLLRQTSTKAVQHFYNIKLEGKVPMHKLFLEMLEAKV

CCN(CC#N)c1cccc(C)c1
not listed: [13] | [14] | [15] | [16] | [17] | [18] | [19] | [20]
inactive: all other assays above

Cc1cc(C)c(C)c(C)c1
not listed: [5] | [6] | [11] | [18] | [19] | [20]
inactive: all other assays above

O=C(O)c1cc(Cl)cc([N+](=O)[O-])c1Cl
not listed: [5] | [7] | [11] | [13] | [16] | [18] | [19] | [20]
inactive: all other assays above

CCCCCCCCCCc1ccccc1
not listed: [4] | [8] | [14] | [15] | [20]
inactive: all other assays above

C[Si](C)(C)O[Si](O)(O)O
inactive: [1] | [2] | [3] | [5] | [6] | [18] | [19] | [20] | [9] | [11] | [12]

CCCCOCCOC(=O)COc1nc(Cl)c(Cl)cc1Cl
inactive: [1] | [2] | [3] | [5] | [6] | [14] | [10] | [12]
